About 2,700 (4%) of roughly 68,000 compounds showed an effect of 50% or more. This is one part of a sample in which strong results are shown more often than they occur.
system: Plasmodium berghei; test: Screen against P. berghei liver stage (PbLuc), transformed with Luciferase, at 2uM; assay type: functional, HepG2; conditions: tested at 2 uM

Compound | INHIBITION [%]
O=c1cc(CN2CCCC(CCc3c(F)cccc3F)C2)[nH]c(=O)[nH]1 (stereo unspecified) | -21.63
O=C(CC(F)(F)F)NCC(O)c1ccc2ccccc2c1 (stereo unspecified) | 23.81
CCN1CCOC(CNCc2ccc(C)s2)C1 (stereo unspecified) | -19.02
CN(Cc1cccnc1)C1CCCN(Cc2noc(C3CC3)n2)C1 (stereo unspecified) | 42.12
CC(C)(C)c1nc(CN2CCOC(Cn3cncn3)C2)cs1 (stereo unspecified) | -5.09
CN1CCN(C(=O)[C@H]2C[C@H]3[C@H](CCN3Cc3nccs3)O2)CC1 | 37.54
COc1ccnc(NC(Cc2ccccc2)C(N)=O)n1 (stereo unspecified) | 33.9
CN(C)CCN1C(=O)CC[C@@H]2[C@H]1CCN2C(=O)c1ccc(C#N)cc1 | 33.35
CC(C)CN1CCc2[nH]cnc2C12CCN(C(=O)c1ccnn1C)CC2 | 29.19
Fc1ccc(CN2CCCn3cnc(COCC4CC4)c3C2)cc1 | 25.48
CCC(CC)C(=O)N1CCOC2(COCCN(CC(=O)NC)C2)C1 (stereo unspecified) | 48.52
OC1(CN(Cc2cccnc2)C2CCCCC2)CNCCOC1 (stereo unspecified) | 74.3
O=C(CCc1ccccc1)NCC(O)c1c(F)cccc1F (stereo unspecified) | -17.44
CCN1CCN(C(=O)CCc2c(C)noc2Cl)CC1 | -61.5
CCCOc1ccc(CNC2CCCc3c2cnn3CC)cc1OC (stereo unspecified) | 33.01
CC1CCN(S(=O)(=O)N2CCC(Oc3cnccn3)CC2)CC1 | 52.82
O=C1CC(c2ccc(O)cc2)c2c(n3ccsc3nc2=O)N1 (stereo unspecified) | 37.87
CCc1nc(CN2CCCN(c3ncnc4ccsc34)CC2)no1 | 80
CN(Cc1ccc(F)cc1)CC1(O)CCN(C(=O)c2ccn(C)n2)C1 (stereo unspecified) | -21.42
Cc1ncc2c(c1CNC(=O)C1(C)CCCO1)CCNC2 (stereo unspecified) | 21.72
CCCS(=O)(=O)N1C[C@@H]2C[C@H](C(=O)N3CCOCC3)[C@H](C1)O2 | 32.59
CC(C)C(C)(C#N)NC(=O)Cn1cc(Cl)cn1 (stereo unspecified) | 26.74

Compound | INHIBITION [%]
Cc1cc(C)c(C(=O)N2CCCC(O)(CN3CCCC3)C2)cc1C (stereo unspecified) | 79.79
Cc1ccc(NC2CCN(C(=O)Cc3ccc(C)s3)CC2)nn1 | -19.35
O=C(NCC1CCOC1)c1cc(-c2cccc(Cl)c2)[nH]n1 (stereo unspecified) | 47.03
CNC(=O)C1(c2cnccn2)CCCN1C(=O)Cc1ccsc1 (stereo unspecified) | 36.82
CC(C(=O)Nc1nccs1)N1CCc2nn(C)c(=O)cc2C1 (stereo unspecified) | 16.82
CNC(=O)CN(C)c1cncc(OCc2ccccc2)n1 | -22.24
Cc1ccc(-c2ccc(Cl)nn2)cc1S(=O)(=O)N1CCOCC1 | 4.88
O=C(c1ccnn1COc1ccc(Cl)cc1)N1CCOCC1 | 8.56
c1ccc([C@@H]2CN(Cc3ccncc3)C[C@H]2c2cc[nH]n2)cc1 | 48.22
CCOc1cc(CN(C)CC(=O)O)ccc1OC(F)F | 78.96
CC(C)(C)OC(=O)N1CCCN(c2nnc(C3CC3)s2)CC1 | 34.69
COc1cccc(CN2C[C@@H]3COC[C@]3(CNC(=O)C3CC3)C2)c1 | -9.07
CCC(NC(=O)c1cnc(N(C)C)nc1C)c1ccncc1 (stereo unspecified) | 57.34
Cc1nc(CNC(=O)N(C)Cc2cnn(C)c2)cs1 | 29.19
CNc1ccc(C)cc1C(=O)N1CCCC2(CCNC2)C1 (stereo unspecified) | 8.3
CCOc1ccccc1C(CC(=O)Nc1nc(C)cs1)NC(C)=O (stereo unspecified) | 67.59
O=C(c1nc2c(o1)CN(CC1CCC1)C2)N1CCCC1 | 12.68
CS(=O)(=O)CCC(=O)Nc1cc(Cl)c(Cl)cn1 | 38.49
CC(C)(C(=O)N1CCC(CS(N)(=O)=O)CC1)c1ccccc1F | 30.06
O=S(=O)(CCNCc1cc(O)c2cc(F)ccc2n1)N1CCCC1 | -9.89
O=C(c1ccc[nH]1)N1CCN(C(c2ccccc2)C(F)(F)F)CC1 (stereo unspecified) | 11.88
CSCCC(=O)N1CCCN(c2ccccc2C)CC1 | 0.31

Compound | INHIBITION [%]
CNC(=O)Cn1nc(C(C)C)c2cnn(C(C)(C)C)c2c1=O | -30.6
CCn1cc(-c2nn3c(C(F)(F)F)nnc3s2)cn1 | -21.49
CC(C)CNC(=O)[C@H]1CCS(=O)(=O)[C@@H]2CN(Cc3cccnc3)C[C@H]12 | 35.07
CC(C)n1ccnc1CN1CCCN(C(=O)c2cscn2)CC1 | -28.58
Cc1ccc(S(=O)(=O)NC[C@H]2OC[C@@H](NCc3ccncc3)[C@@H]2O)cc1 | 16.47
Cc1nc(C)c(C(=O)Nc2cccc(CN3CCC(CO)CC3)c2)o1 | -8.84
Cc1nccn1-c1cccc(N2CCC(OCC3CCCCO3)CC2)n1 (stereo unspecified) | -16.7
O=C(CCc1nc(C2CC2)no1)c1ccccc1 | 53.65
CC(=O)c1c(F)cccc1NCC(O)C1CC1 (stereo unspecified) | 31.96
O=C(Nc1ccc(F)cc1)C(c1ccccc1)N1CCOCC1 (stereo unspecified) | 71.1
CCCS(=O)(=O)N1CCC(Nc2c(F)cc(C#N)cc2F)CC1 | 10.85
Cn1nc(Br)c2c(NCCN)ncnc21 | 60
Cc1cnn(CCC(=O)N2CCCN(c3ncccc3C#N)CC2)c1 | -2.7
c1ccc(OC2COC3(CCN(Cc4ccccn4)CC3)C2)cc1 (stereo unspecified) | 62.15
O=C1CCSCC(C(=O)N2CCCC2)N1 (stereo unspecified) | 19.35
NC(=O)C1CCN(C(=O)NCc2ccccc2Cn2cncn2)CC1 | 64.07
CCOCC(=O)N1Cc2nccn2CC(CN(C)C)C1 (stereo unspecified) | -8.84
Cc1nc(NCC23CCCN2CCC3)cc(C2CCCNC2)n1 (stereo unspecified) | 35.46
O=C(c1ccc(F)c(F)c1)N1CCC(Cn2cc(CO)nn2)CC1 | 20.91
COCC1Cn2nnc(-c3cnn(C)c3)c2CN1Cc1ccc(C)s1 (stereo unspecified) | 52.77
COc1ccc(F)cc1CN1CCN(Cc2nccn2C)C(C)C1 (stereo unspecified) | -49.85
COC1CCN(c2ccc(NC(=O)C3CC3)cc2C(F)(F)F)CC1 | -1.71

Source: ChEMBL document CHEMBL4513216, “Probing the Open Global Health Chemical Diversity Library for Multistage-Active Starting Points for Next-Generation Antimalarials” (ACS Infect Dis, 2020)
